Measurements published in PubChem BioAssay AID449762 (Southern Research Specialized Biocontainment Screening …, 2010).
About 1,900 (0.58%) of roughly 330,000 compounds were called active. Another 4% or so got no clear call; they are omitted. A selection follows. Results with a measured potency or affinity are listed apart. A number with no mark means an inactive call. No stated cut-off is given here; in the data, inconclusive means inhibition above about 70% without an active follow-up result; inactive means below that.

Experiment: M. tuberculosis growth inhibition, HTS (AID 449762);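 further: bacterial growth assessed after seven days of incubation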
Details: M. tuberculosis H37Rv growth inhibition, 7H9 media; at 25 µM; stronger effect = higher value

| SMILES | inhibition |
| --- | --- |
| Cc1nn(-c2ccccc2)c(N)c1N=Nc1ccc2ccccc2c1 | 56.7% |
| Cc1nn(-c2ccccc2)c(N)c1N=Nc1ccccc1 | -2.88% |
| O=c1c2sccc2nc(SCc2ccc([N+](=O)[O-])cc2)n1Cc1ccccn1 | 4.82% |
| O=C(CSc1nnnn1-c1ccc2c(c1)OCCO2)N1CCc2ccccc21 | 5.18% |
| O=C(CCc1n[nH]c(=O)[nH]c1=O)N1CCOCC1 | -14.1% |
| CCCNC(=O)c1cccc(COc2ccccc2OC)c1 | 3.61% |
| Cc1nc2ccccn2c(=O)c1CCN1CCC(C(=O)c2ccc(F)cc2)CC1 | -4.74% |
| Cc1nc2sccn2c(=O)c1S(=O)(=O)N1CCN(c2ccc(F)cc2)CC1 | 8.78% |
| CCCNC(=S)N(Cc1cc2cc(C)ccc2n2nnnc12)CC(C)(C)CN(C)C | 18.8% |
| CNCCNC[C@H](Cc1cccc2ccccc12)NCCc1ccccc1 | -2.82% |
| CSCC[C@H](NC(=O)OC(C)(C)C)C(=O)NCC1CCC(C(=O)N[C@@H](Cc2ccccc2)C(=O)O)CC1 (some centres undefined) | 2.33% |
| C=CCOc1ccccc1CNCCNC(=O)c1nonc1N | -4.17% |
| CCCCCOC(=O)Cn1c(SCC(=O)Nc2ccccc2)nc2c1c(=O)[nH]c(=O)n2C | -7.54% |
| O=C(c1cc([N+](=O)[O-])ccc1N1CCOCC1)N1CCN(S(=O)(=O)c2ccc(F)cc2)CC1 | -2.15% |
| C/C(=N/NC(=O)c1cc2ccccc2cc1O)c1ccco1 | 66.3% |
| C/C(=N\NC(=O)c1cc2ccccc2cc1O)c1cccs1 | -0.54% |
| N#CCCN(C(=O)COC(=O)c1nc(Cl)ccc1Cl)c1ccccc1 | -6.38% |
| C=CCn1c(C(C)NC(=O)c2cccs2)n[nH]c1=S (centres undefined) | -3.28% |
| CCC(C)Oc1cc(-c2ccnc(Nc3cccc(Cl)c3)n2)ccn1 (centres undefined) | 63.7% |
| OCCCNc1nccc(-c2cc(Nc3cccc(Cl)c3)ncn2)n1 | 5.56% |

| SMILES | inhibition |
| --- | --- |
| Cc1ccc(-c2nnn(CC(=O)N(c3cccc(F)c3)C(C(=O)NC3CCCC3)c3ccncc3)n2)o1 (centres undefined) | 0.25% |
| COCCCNC(=O)CSc1ccc(Cl)cc1 | -2.16% |
| CCN(c1ccccc1)S(=O)(=O)c1ccc(OC)c(N=N/C(C(=O)Nc2ccccc2)=C(/C)O)c1 | 10.8% |
| O=C(NCC(c1ccco1)N1CCOCC1)c1cccc([N+](=O)[O-])c1 (centres undefined) | 1.76% |
| CC[C@H](C)[C@@H](CN[C@H](CCCCNC)CNC)NCC1CCCC1 | 4.48% |
| CC(C)NCC(O)COC1CCC(C(C)(C)C)CC1 (centres undefined) | -7.84% |
| Cc1ccc(C2C3=C(CC(C)(C)CC3=O)OC3=C2C(=O)CC(C)(C)C3)cc1 | -4.24% |
| Cc1onc(-c2ccccc2)c1C(=O)OCC(=O)N1CCC(C)CC1 | -0.29% |
| CSc1nnc(C)c(/C=C/NOCc2ccc(Cl)cc2)n1 | -4.59% |
| CCc1ccc2c(c1)cc(CN(C(=S)Nc1ccc(Cl)cc1)C1CC1)c1nnnn12 | -13.5% |
| Cc1ccccc1-n1cnc2cc(NCc3cccs3)ccc21 | 59.7% |
| Cn1cnc2cc(NCc3cccs3)ccc21 | 2.02% |
| CCn1c(SC(C)C(=O)N2CCOCC2)nc2sc(C)c(C)c2c1=O (centres undefined) | -0.24% |
| CCC(C)[C@H](NC(=O)C1CC(=O)N(c2ccc3c(c2)OCCO3)C1)C(=O)NC1CCCC1 (some centres undefined) | -2.76% |
| CN(CCC#N)C(=O)COC(=O)c1ccc2c(c1)C(=O)N(C1CCCCC1)C2=O | 11.1% |
| O=C(O)COc1ccc(NC(=O)c2ccc3c(c2)C(=O)N(C2CCCCC2)C3=O)cc1 | -5.81% |
| CCC(=O)Nc1ccc2c(c1)C(=O)N(C1CCCCC1)C2=O | 12.2% |
| COC(=O)c1ccc2c(c1)C(=O)N(C1CCCCC1)C2=O | 48.9% |
| Clc1cccc(C2CCN(Cc3nc(CC4CC4)no3)C2)c1 (centres undefined) | 16.3% |
| CCOC(=O)CSc1nnc(CNc2cccc(Cl)c2)n1-c1ccccc1 | -7.68% |

| SMILES | inhibition |
| --- | --- |
| COc1ccc(NCc2nnc(SCc3ccc(Cl)cc3)n2-c2ccccc2)cc1 | -5.4% |
| Cc1ccccc1S(=O)(=O)Cc1ccc(C(=O)NCCCOC(C)C)o1 | 2.68% |
| CN(CC(=O)Nc1ccccc1Cl)C(=O)COC(=O)c1ccc(=O)n(Cc2ccccc2)n1 | 0.91% |
| Cc1sc2nc(CN(C(=O)NC3CCCCC3)C3CCCCC3)[nH]c(=O)c2c1C | 26.1% |
| CC(=O)N(Cc1nc2sc(C)c(C)c2c(=O)[nH]1)C1CCCC1 | -3.15% |
| O=C(Cc1ccc(F)cc1)N(c1ccccc1)C1C=CS(=O)(=O)C1 (centres undefined) | -6.47% |
| CCn1cc(C2C(C(=O)Nc3cc(C)ccn3)=C(C)NC3=C2C(=O)CC(C)(C)C3)c(C)n1 (centres undefined) | 1.96% |
| CCCCCCn1c(=O)c(C(=O)Nc2ncccc2O)c(O)c2ccccc21 | 13.4% |
| CCCn1c(=O)c(C(=O)Nc2ncccc2C)c(O)c2ccccc21 | 18.3% |
| CC1(C)CC(=O)C(N=Nc2cccc([N+](=O)[O-])c2)=C(O)C1 | 0.73% |
| CCN(N=Nc1cccc([N+](=O)[O-])c1)c1cccc([N+](=O)[O-])c1 | 4.11% |
| COc1ccc(CCN2C(=O)CSC2c2ccc(F)cc2)cc1 (centres undefined) | -7.99% |
| Cc1ccc(S(=O)(=O)N(C)c2ccc(C(=O)Nc3ccccn3)cc2)cc1 | 27.5% |
| COc1ccc(-c2sc3ccc(N4CCOCC4)cc3c2-c2ccc(OC)c(F)c2)cc1 | -0.65% |
| Cc1nc(SCc2nc3ccccc3[nH]2)c2oc3cc(Br)ccc3c2n1 | 0.43% |
| Cc1cc(NC(=O)Cn2ccsc2=N)c([N+](=O)[O-])cc1C | -4.45% |
| N=c1sccn1CC(=O)Nc1ccc(Cl)cc1[N+](=O)[O-] | -3.88% |
| CC(Oc1ccccc1)C(=O)N1CCC2(CC1)Oc1ccc(Cl)cc1C(=O)C21CC(c2ccccc2)=NO1 (centres undefined) | 23.6% |
| CC(C)C(=O)N1CCC2(CC1)Oc1ccc(Cl)cc1C(=O)C21CC(c2cccnc2)=NO1 (centres undefined) | 1.87% |
